Luc counter: Counterscreen for Luciferase (Kinase-Glo TM) Inhibition; 200,000 tested, 0.28% active; Luciferin 4-monooxygenase (Photuris pensylvanica), Q27757; Kinase-Glo luciferase, ATP luminescence, 8 min; Potency, µM (doses to about 38.3 µM), without a hit: at the highest dose activity change, negative = inhibition, hits mostly inhibitors; AID 1379, 2008; further: on the % scale 0 is the no-effect control and ±100 the full control effect; nearly all actives have a fitted effect of over 60% in size
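Luminescence was the read-out, taken after 8-minute incubation at ambient temperature. Luciferase turned over luciferin with 10 uM ATP in imidazole pH 7.2 buffer containing KCl, MgCl2, Tween 20 and BSA.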
SMN2 splice enh: qHTS Assay for Enhancers of SMN2 Splice Variant Expression; Potency, µM (titrated, usually from 46.1 µM), for inactives: at the top dose activity change, positive = activation, usual class: activators; HEK293 SMN2-luciferase splicing reporter, luminescence, 30-36 h; 210,000 tested, 2.8% active; further: % of control where 0% means no effect; nearly all actives have a fitted effect of over 55% in size
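HEK293 cells carry an SMN2 […]–luciferase reporter in which exon 7 inclusion puts luciferase in frame. Cells were plated 10-12 h before compound addition, then incubated 30-36 h at 37C. ONE-Glo luminescence was read; sodium butyrate at 4.5 mM final served as control.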
ELG1 genotox: qHTS screen for small molecules that induce genotoxicity in human embryonic kidney (HEK293T) cells expressing luciferase-tagged ELG1; HEK293T ELG1-luciferase reporter, luminescence, 16 h; Potency, µM (doses to about 46 µM), without a hit: at the top dose activity change, positive = activation, usual class: activators; 330,000 tested, 1.3% active; further: % of control where 0% means no effect; nearly all actives have a fitted effect of over 60% in size
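After overnight (16 hr) compound treatment at 37 °C, ELG1-luciferase HEK293T cells were lysed with ONE-Glo; luminescence quantified 30 min later at room temperature.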
NPC1 prom act: qHTS Assay for NPC1 Promoter Activators; Huh7 NPC1 promoter luciferase reporter, 24 h; Potency, µM (highest dose often 9.22 µM), for inactives: top-dose activation, usual class: activators; 320,000 tested, 2.4% active; AID 485313, 2010; further: % of control where 0% means no effect; nearly all actives have a fitted effect of over 60% in size
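Huh7 reporter cells (NPC1 promoter driving luciferase) are dosed with compound for 24 h at 37 °C, 5% CO2; luciferase detection reagent is then added and luminescence measured after 10 min at ambient temperature.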
FLuc modulator: qHTS profiling assay for firefly luciferase inhibitor/activator using purifed enzyme and Km concentrations of substrates (counterscreen for miR-21 project); Luciferin 4-monooxygenase (Photinus pyralis), P08659; purified FLuc, Km substrates, luminescence inhibition; Potency, µM (highest dose often 57.5 µM), without a hit: at the highest dose activity change, negative = inhibition, most hits filed as inhibitors; 360,000 tested, 6.9% active; AID 588342, 2011;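 further: plate controls were vehicle for no effect and reference inhibitor for full effect; nearly all actives have a fitted effect of over 55% in size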
Target sequence (P08659 whole entry, looked up): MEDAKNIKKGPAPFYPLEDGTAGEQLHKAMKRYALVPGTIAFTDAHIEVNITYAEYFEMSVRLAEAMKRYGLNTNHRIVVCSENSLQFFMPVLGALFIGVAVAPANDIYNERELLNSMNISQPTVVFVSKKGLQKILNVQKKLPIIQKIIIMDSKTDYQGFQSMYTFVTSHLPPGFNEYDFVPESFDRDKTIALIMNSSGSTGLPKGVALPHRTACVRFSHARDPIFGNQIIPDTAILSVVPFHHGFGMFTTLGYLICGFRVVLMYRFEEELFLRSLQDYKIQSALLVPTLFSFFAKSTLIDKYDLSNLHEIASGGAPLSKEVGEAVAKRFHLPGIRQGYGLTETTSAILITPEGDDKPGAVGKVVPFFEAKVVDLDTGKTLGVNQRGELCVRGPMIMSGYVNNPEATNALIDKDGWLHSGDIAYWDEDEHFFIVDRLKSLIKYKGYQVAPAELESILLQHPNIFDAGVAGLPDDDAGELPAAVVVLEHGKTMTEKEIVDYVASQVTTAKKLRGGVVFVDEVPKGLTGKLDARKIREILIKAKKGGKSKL
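Purified P. pyralis luciferase (10nM final) with 10uM D-luciferin and 10uM ATP (Km levels) in 50mM Tris acetate pH 7.5, 10mM Mg acetate, 0.01% Tween-20, 0.05% BSA; qHTS 6-point titration, ~60 µM downward; luminescence read.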
Rab9 promoter act: qHTS Assay for Rab9 Promoter Activators. Huh7 Rab9 promoter-luciferase reporter, luminescence, 24 h. 320,000 tested, 2.8% active. Potency, µM (series often up to 9.22 µM), without a hit: top-dose activation, negative = inhibition, usual class: activators; further: % of control where 0% means no effect; nearly all actives have a fitted effect of over 60% in size
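Huh7 reporter line, Rab9 promoter upstream of luciferase. Compound exposure 24 h at 37 °C in reduced-serum medium with 10% FBS. Read-out: luminescence.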
* hit, by the source's call; u = inconclusive; x = not tested or not shown; [ ] = dose if it differs, or a comment. An excerpt weighted towards active compounds, which were near 7.5% of everything screened. The call rests on the fitted dose curve; in most records, active means well fitted curve in the direction sought with a large enough effect; inconclusive means small, poorly fitted or top-dose-only effect, or another doubt; inactive means no such curve, though single readings can be large; an effect the other way counts as inactive or inconclusive. Potency means the concentration at half of the fitted maximal effect.

SMILES | Luc counter | SMN2 splice enh | ELG1 genotox | NPC1 prom act | FLuc modulator | Rab9 promoter act
Cc1c(C(=O)N2CCCCC2)oc2ccc(Br)cc12 | x | x | u | u | 21µM* | u
CC(C)C(=O)Nc1cccc(NC(=O)c2cccc(F)c2)c1 | -1% | 3% | -5% | 1% | 1% | 5%
COc1ccc(OCc2cc(C(=O)NC(C)Cc3cccnc3)no2)c(Cl)c1 (configuration not stated) | x | x | 2% | 15% | 13µM* | 2%
CCOc1ccc(NC(=O)COc2ccccc2)c([N+](=O)[O-])c1 | -4% | u | u | u | 3µM* | 3.5µM*
Cc1cccc(-c2noc(CNC(=O)c3ccccc3Br)n2)c1 | x | -9% | x | x | -3% | x
C[C@H]1Cc2c(COc3ccccc3)nc3c(c2CO1)CN(C(=O)NCCc1c[nH]c2ccccc12)CC3 | -5%[7.66 µM] | -4%[9.22 µM] | x | x | x | x
CCCCCCCCCC(=O)OCC(CO)OC(=O)CCCCCCCCC (configuration not stated) | 0% | -4% | x | x | x | x
C=C1C=C(C(F)F)n2ncc(C(=O)Nc3ccc(C(C)CC)cc3)c2N1 (configuration not stated) | x | x | x | x | 0% | x
COc1ccc(CCNC(=O)C(=O)c2cn(CC(=O)N3CCOCC3)c3ccccc23)cc1OC | x | x | 6% | -1% | 21µM* | 1%
COc1cc(C2Nc3cccc4cccc(c34)N2)cc(OC)c1OC(C)=O | -7% | 4% | 5% | -2% | 17µM* | 2%
Cn1cc(CCCC(=O)NCc2ccccc2Cl)c2ccccc21 | x | x | x | x | 2% | x
COc1ccc2cc(C(=O)CS(=O)(=O)c3ccccc3)c(=O)oc2c1 | x | x | u | -11% | 0.95µM* | 0%
CCOc1ccc2c(c1)c(=O)c(C(=O)c1ccc(C)cc1)cn2Cc1ccccc1OC | x | 4% | x | x | -5% | x
Cc1ccc(C(=O)N/N=C\C=C\c2ccc(Br)cc2)cn1 | -1% | -27% | 1% | -3% | -13% | 0%
O=c1nc(Nc2cccc(Cl)c2)oc2cc(Cl)oc(=O)c12 | x | x | 6% | 18% | 13µM* | -2%
N#CCCn1c(SCC(=O)c2c[nH]c3ccccc23)nc2ccccc21 | 1% | -21% | 0% | -2% | -1% | 10%
COC(=O)c1ccc(O)cc1 | 0%[39.9 µM] | x | -6% | -4% | 9% | -2%
COCCN(C(=O)c1ccc(N2C(=O)c3ccccc3C2=O)cc1)c1c(N)n(CC(C)C)c(=O)[nH]c1=O | x | x | 6% | -7% | 1% | -1%
CN1CCN(C2=C(Cl)C(=O)N(CCc3ccccc3)C2=O)CC1 | 4% | 13µM* | 14% | 19% | u | u
Cc1ccc(NC(=O)C2CC2c2ccccc2)c([N+](=O)[O-])c1 (configuration not stated) | x | x | u | u | 19µM* | 22%
Cc1nc2c(-c3ccc(F)cc3)cnn2c(N)c1-c1ccccc1 | x | x | 0.58µM* | -4% | 0.24µM* | 3%
Cc1cccc(-c2cc(C(=O)Nc3ccncc3)c3ccccc3n2)c1 | x | x | -7% | 13% | 24µM* | 2%
N#Cc1cccc(NC(=O)Nc2cccs2)c1 | -5% | -18% | -1% | 19% | 15µM* | 15%
COC(=O)CC1c2cc(OC)c(OC)cc2CCN1C(=O)Nc1ccc(C)cc1Cl (configuration not stated) | x | x | x | x | 8% | x
O=C(N/N=C/c1ccc(Cl)cc1)c1n[nH]c2c1CCCC2 | x | x | 8.2µM* | u | u | 18%
SMILES | Luc counter | SMN2 splice enh | ELG1 genotox | NPC1 prom act | FLuc modulator | Rab9 promoter act
COc1ccc(-c2cc(C(=O)N3CCN(C(c4ccccc4)c4ccccc4)CC3)no2)cc1 | -2% | -30% | -10% | -7% | -2% | -1%
CCc1ccc(-n2nc(C)c3c(C)cc(=O)n(CC(=O)Nc4ccc(C(C)=O)cc4)c32)cc1 | x | x | x | x | 3% | x
O=C(NCc1ccon1)C1CCC(=O)N(CCc2ccc(Cl)cc2)C1 (configuration not stated) | x | x | -3% | 2% | 1% | 8%
COc1cc(/C=C(/C#N)c2nc(-c3cc4ccccc4oc3=O)cs2)cc([N+](=O)[O-])c1O | x | x | -1% | -2% | 12µM* | -1%
COC(=O)c1sccc1NC(=O)Nc1ccc(C)cc1 | x | x | u | 1% | 1.7µM* | -1%
O=C(/C=C\c1ccc2c(c1)OCO2)NC1CC(=O)N(c2ccc(F)cc2)C1 (configuration not stated) | x | x | x | x | 3% | x
CCC(C(=O)O/N=C(\N)c1cccc(C)c1)c1ccccc1 (configuration not stated) | 0% | 4% | 25% | 15% | u | 9%
CC(=O)Nc1ccc2[nH]c3ccccc3c2c1 | x | x | 1% | 3% | 19µM* | 21%
Cc1ccc(/C=N/NC(=O)c2cccs2)o1 | -4% | 9% | 14% | 16% | 17µM* | 2%
NC(=O)C1CCCN(C(=S)Nc2ccccc2)C1 (configuration not stated) | 1% | -21% | 0% | -3% | 0% | 2%
C/C(=N\Nc1nc(-c2ccccn2)nc2ccccc12)c1ccc(F)cc1 | x | x | -1% | -20% | -3% | -21%
CC(C)Cc1ccc(S(=O)(=O)N2CCC(c3ccncc3)CC2)cc1 | x | x | x | x | -4% | x
COc1cccc(CNn2cnnc2)c1O | -1% | x | 3% | 0% | 1% | -7%
O=c1cc(-c2ccccc2)nc2nc(-c3ccccc3)[nH]n12 | 7% | 18µM* | 18µM* | u | 11µM* | u
Cc1cccc(Nc2nc(-c3cccs3)cs2)n1 | -24% | 1.4µM* | u | u | 2.1µM* | 2.5µM*
CCOC(=O)c1c(C)[nH]c(C(=O)OCc2ccccc2)c1C | x | x | 1.8µM* | 1.3µM* | 2.1µM* | 0.63µM*
O=C(COc1ccc(Cl)cc1)NNC(=O)c1ccccn1 | -2% | 4% | -9% | 6% | 1% | 0%
Cc1ccc(-c2cc(-c3c(C)nn(C)c(=O)c3N)[nH]n2)cc1 | x | x | 6% | 3% | u | 2%
O=C1NC(=O)/C(=C/c2cc3c(cc2Br)OCO3)S1 | x | x | 1% | -3% | u | 3%
Cc1ccc(O)c(C(=O)CC(=O)c2cccc(F)c2)c1 | 1% | 35µM* | 7% | u | -7%[2.3 µM] | u
O=C(NC(=S)Nc1cccnc1)c1cc2ccccc2o1 | -11% | x | u | 22% | 6.7µM* | 26%
N/C(=N\N=C\c1cccc(O)c1)c1nonc1N | 13µM* | 18% | u | u | 1.9µM* | u
O=C(CCCc1cccs1)Nc1nc2c(s1)CCCC2 | -1% | 16µM* | u | u | 24µM* | u
COc1cccc(C(=O)Oc2ccc3ccc(O)cc3c2)c1 | x | x | 1% | 0% | 6µM* | 4%

From PubChem
